From PubChem BioAssay (NCATS) come the findings set out here.

Results filed as inconclusive are left out. A number with no mark means an inactive call. Active and inactive are the calls of the source. The call rests on the fitted dose curve; in most records, active means well fitted cell-killing curve with a large enough effect; inconclusive means small, poorly fitted or top-dose-only effect; inactive means no such curve, though single readings can be large or run the other way.

A short description of this assay: qHTS of pediatric cancer cell lines to identify multiple opportunities for drug repurposing: Primary screen for Rh41 cells (AID 1347108).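 Further: luminescence drop marks cytotoxic hits; nearly all actives have a fitted effect of over 70% in size.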 As to conditions: Rh41 rhabdomyosarcoma viability, CellTiter-Glo luminescence, 48 h; series mostly up to 46 µM. The method, boiled down: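 CRCs from 8- or 11-point titrations (lowest final 0.59 nM NPC, 0.78 nM MIPE). Cell viability: CellTiter-Glo after 48 h incubation, 15 min room-temperature development, luminescence imaging.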
For `Cc1cccc(C(=O)O)c1O`, the molecule was classed as inactive.
The same measure, in the same setting: the result for `CCOc1cc(NC(C)=O)ccc1C(=O)OC` reads “inactive”; that for `CCc1cccc(CC)c1NC(=O)CN(CC(=O)O)CC(=O)O`, “inactive”.
On the same count and under the same terms, the result for `O=C1c2cccc(O)c2C(=O)c2c(O)cccc21` reads “inactive”; that for `CCCCCCCC(=O)OCC(O)CO` (stereo not drawn), “inactive”.
On the same count and under the same terms, the result for `Cn1cc(C(=O)[C@@H]2CCc3nc[nH]c3C2)c2ccccc21` reads “inactive”.
On to `Cn1c([N+](=O)[O-])cnc1COC(N)=O`, for which the call was inactive.
Consider `CC1CCN(CCCC(=O)c2ccc(F)cc2)CC1`, for which the result was inactive.
With `NS(=O)(=O)c1ccc(C(=O)O)cc1`, the call was inactive.
Still for that read-out and setting: the result for `OCc1ccc(Cl)cc1Cl` reads “inactive”; that for `CC(=O)Nc1ccc(C(=O)O)cc1`, “inactive”.
Same read-out and setting: the result for `CCCCCCCCCCCCCCCCCCO` reads “inactive”; that for `CCCCCOC(=O)Nc1nc(=O)n([C@@H]2O[C@H](C)[C@@H](O)[C@H]2O)cc1F`, “inactive”.
Same read-out and setting: the result for `CC(=O)NCc1c(I)c(NC(C)=O)c(I)c(C(=O)O)c1I` reads “inactive”; that for `Cc1cc(=O)[nH]c(=S)[nH]1`, “inactive”.
Consider `O=C(O)CCCc1ccccc1`, for which the molecule was classed as inactive.
Regarding `COC(=O)c1ccc(O)cc1`, the call was inactive.
Still for that read-out and setting: with `CCOC(=O)[C@H](CCc1ccccc1)N[C@@H](C)C(=O)N1CCC[C@H]1C(=O)O` the entry was “inactive”.
Same read-out and setting: the result for `C[C@H]1COc2c(C3(N)CC3)c(F)cc3c(=O)c(C(=O)O)cn1c23` reads “inactive”; that for `COc1nccnc1NS(=O)(=O)c1ccc(N)cc1`, “inactive”; that for `NS(=O)(=O)c1cc2c(cc1C(F)(F)F)NCNS2(=O)=O`, “inactive”.
Same read-out and setting: with `Cc1cccc(Nc2ccccc2C(=O)O)c1C` the entry was “inactive”.
As to `O=C(/C=C/c1ccc(O)c(O)c1)O[C@@H]1C[C@@](OC(=O)/C=C/c2ccc(O)c(O)c2)(C(=O)O)C[C@@H](O)[C@@H]1O`, the result was inactive.
Still for that read-out and setting: with `CN1CC(=O)NC1=N` the entry was “inactive”.
In the case of `N[C@@H](Cc1ccc(O)cc1)C(=O)O`, the activity change, negative = cytotoxic is 24.2% [at 9.22 µM].
As to `CC1(C)S[C@@H]2[C@H](NC(=O)C(C(=O)O)c3ccccc3)C(=O)N2[C@H]1C(=O)O` (stereo partly drawn), the molecule was called inactive.
For the molecule `CC(=O)OC[C@H]1O[C@@](COC(C)=O)(O[C@H]2O[C@H](COC(C)=O)[C@@H](OC(C)=O)[C@H](OC(C)=O)[C@H]2OC(C)=O)[C@@H](OC(C)=O)[C@@H]1OC(C)=O`, the molecule was called inactive.
On the same count and under the same terms, with `OC[C@@H](O)[C@@H](O)[C@H](O)[C@H](O)CO` the entry was “inactive”.
The same measure, in the same setting: the result for `O=c1[nH]c2cc(C(F)(F)F)c(N3CCOCC3)cc2n(CP(=O)(O)O)c1=O` reads “inactive”; that for `Cc1ncc(CO)c(CN)c1O`, “inactive”; that for `O=C(O)c1cc(=O)c2ccccc2o1`, “inactive”.
For `COc1ccc(C(=O)NCc2ccc(OCCN(C)C)cc2)cc1OC`, the result was inactive.
Still for that read-out and setting: the result for `CC1CCc2cc(F)cc3c(=O)c(C(=O)O)cn1c23` (stereo not drawn) reads “inactive”; that for `NNC(=O)CP(=O)(c1ccccc1)c1ccccc1`, “inactive”.
Still for that read-out and setting: the result for `CN1CCCN=C1COC(=O)C(O)(c1ccccc1)C1CCCCC1` (stereo not drawn) reads “inactive”.
Still for that read-out and setting: the result for `NS(=O)(=O)c1cc(C2(O)NC(=O)c3ccccc32)ccc1Cl` (stereo not drawn) reads “inactive”.
For `Cc1ccsc1/C=C/C1=NCCCN1C`, the result was inactive.
Same read-out and setting: with `CC(=O)Nc1ccc(OCCOCCOc2ccc(NC(C)=O)cc2)cc1` the entry was “inactive”.
